Measured values as given in PubChem BioAssay (NCATS).
Results filed as inconclusive are left out. A call without a number means that no potency is given here. Activity calls are given as the source filed them. The call rests on the fitted dose curve; in most records, active means well fitted cell-killing curve with a large enough effect; inconclusive means small, poorly fitted or top-dose-only effect; inactive means flat fitted curve, though single readings scatter. Peptide text beside a SMILES is read from it.

Assay: Quantitative highthroughput screen to assess conditional lethalithy of P12 Ichikawa cells grown in Human Plasma-Like Medium with dialyzed fetal bovine serum (HPLM+ds) (AID 1963879)
Conditions: ATP luminescence, 48 h; Potency: viability; series mostly up to 45.8 µM
Procedure, shortened: (§1)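 Each medium arm—HPLM with 10% dialyzed FBS, or RPMI1640 with 5 mM glucose and 10% untreated or dialyzed FBS—was screened against an 11-point, 3-fold compound titration for 48 h at 37 °C, with CellTiter-Glo luminescence as endpoint.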
Further: nearly all actives have a fitted effect of over 35% in size.

Row | SMILES | Potency
1 | Cn1c(N2CCCCS2(=O)=O)nc(C(=O)NCc2ccc(F)cc2)c(O)c1=O | inactive
2 | Nc1ccn([C@@H]2CS[C@H](CO)O2)c(=O)n1 | inactive
3 | CN(C)CC(=O)N1CCC(c2ccc(NC(=O)c3ncc(C#N)[nH]3)c(C3=CCCCC3)c2)CC1 | inactive
4 | N[C@@H]1CONC1=O | inactive
5 | Cc1nc2c([nH]1)CCN(C(=O)c1ccc(NC(=O)c3ccccc3-c3ccccc3)cc1)c1ccccc1-2 | inactive
6 | COC(=O)[C@H](Cc1ccccc1)NC(=O)[C@@H](N)CC(=O)O (H-Asp-Phe-OMe) | inactive
7 | CCC(C)(Oc1ccc(C2(c3ccc(OC(C)(CC)C(=O)O)cc3)CCCCC2)cc1)C(=O)O (stereo not given) | inactive
8 | Nc1ccc(S(N)(=O)=O)cc1 | inactive
9 | CNS(=O)(=O)CCc1ccc2[nH]cc(C3CCN(C)CC3)c2c1 | inactive
10 | CCOCC(O)COc1ccc(NC(=O)CC[S+](C)C)cc1 (stereo not given) | inactive

Assay: Quantitative highthroughput screen to assess conditional lethalithy of P12 Ichikawa cells grown in RPMI1640 with dialyzed fetal bovine serum (RPMI+ds) (AID 1963880)
Conditions: ATP luminescence, 48 h; Potency: P12-Ichikawa viability; series mostly up to 45.8 µM
Procedure, shortened: as §1

Row | SMILES | Potency
11 | Cn1c(N2CCCCS2(=O)=O)nc(C(=O)NCc2ccc(F)cc2)c(O)c1=O | inactive
12 | Nc1ccn([C@@H]2CS[C@H](CO)O2)c(=O)n1 | inactive
13 | CN(C)CC(=O)N1CCC(c2ccc(NC(=O)c3ncc(C#N)[nH]3)c(C3=CCCCC3)c2)CC1 | inactive
14 | N[C@@H]1CONC1=O | inactive
15 | Cc1nc2c([nH]1)CCN(C(=O)c1ccc(NC(=O)c3ccccc3-c3ccccc3)cc1)c1ccccc1-2 | inactive
16 | COC(=O)[C@H](Cc1ccccc1)NC(=O)[C@@H](N)CC(=O)O (H-Asp-Phe-OMe) | inactive
17 | CCC(C)(Oc1ccc(C2(c3ccc(OC(C)(CC)C(=O)O)cc3)CCCCC2)cc1)C(=O)O (stereo not given) | inactive
18 | Nc1ccc(S(N)(=O)=O)cc1 | inactive
19 | CNS(=O)(=O)CCc1ccc2[nH]cc(C3CCN(C)CC3)c2c1 | inactive
20 | CCOCC(O)COc1ccc(NC(=O)CC[S+](C)C)cc1 (stereo not given) | inactive

Assay: Quantitative highthroughput screen to assess conditional lethalithy of P12 Ichikawa cells grown in RPMI1640 with untreated serum (RPMI+s) (AID 1963881)
Conditions: ATP luminescence, 48 h; Potency: viability; series mostly up to 45.8 µM
Procedure, shortened: as §1

Row | SMILES | Potency
21 | Cn1c(N2CCCCS2(=O)=O)nc(C(=O)NCc2ccc(F)cc2)c(O)c1=O | inactive
22 | Nc1ccn([C@@H]2CS[C@H](CO)O2)c(=O)n1 | inactive
23 | CN(C)CC(=O)N1CCC(c2ccc(NC(=O)c3ncc(C#N)[nH]3)c(C3=CCCCC3)c2)CC1 | inactive
24 | N[C@@H]1CONC1=O | inactive
25 | Cc1nc2c([nH]1)CCN(C(=O)c1ccc(NC(=O)c3ccccc3-c3ccccc3)cc1)c1ccccc1-2 | inactive
26 | COC(=O)[C@H](Cc1ccccc1)NC(=O)[C@@H](N)CC(=O)O (H-Asp-Phe-OMe) | inactive
27 | CCC(C)(Oc1ccc(C2(c3ccc(OC(C)(CC)C(=O)O)cc3)CCCCC2)cc1)C(=O)O (stereo not given) | inactive
28 | Nc1ccc(S(N)(=O)=O)cc1 | inactive
29 | CNS(=O)(=O)CCc1ccc2[nH]cc(C3CCN(C)CC3)c2c1 | inactive
30 | CCOCC(O)COc1ccc(NC(=O)CC[S+](C)C)cc1 (stereo not given) | inactive
